Legend:
Conditions in all cases: concentration: 1 μM, replicates: in singlicate; n = 1
PCTK2 = system: T1, PCTK2
T1 construct: gene CDK17

PCTK3 = system: T2, PCTK3
T2 construct: gene CDK18

PDGFRA = system: PDGFRA
PDGFRB = system: PDGFRB
PDPK1 = system: PDPK1
PFTAIRE2 = system: PFTAIRE2
PFTK1 = system: T3, PFTK1
T3 construct: gene CDK14

PHKG1 = system: PHKG1
PHKG2 = system: PHKG2
PIK3C2B = system: PIK3C2B
PIK3C2G = system: PIK3C2G
PIK3CA = system: PIK3CA
PIK3CB = system: PIK3CB
PIK3CD = system: PIK3CD
PIK3CG = system: PIK3CG
PIK4CB = system: T4, PIK4CB
T4 construct: gene PI4KB

PIKFYVE = system: PIKFYVE
PIM1 = system: PIM1
PIM2 = system: PIM2
PIM3 = system: PIM3
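Further: KINOMEscan kinase panel screen.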

Row | SMILES | %Inh (PCTK2) [%] | %Inh (PCTK3) [%] | %Inh (PDGFRA) [%] | %Inh (PDGFRB) [%] | %Inh (PDPK1) [%] | %Inh (PFTAIRE2) [%] | %Inh (PFTK1) [%] | %Inh (PHKG1) [%] | %Inh (PHKG2) [%] | %Inh (PIK3C2B) [%] | %Inh (PIK3C2G) [%] | %Inh (PIK3CA) [%] | %Inh (PIK3CB) [%] | %Inh (PIK3CD) [%] | %Inh (PIK3CG) [%] | %Inh (PIK4CB) [%] | %Inh (PIKFYVE) [%] | %Inh (PIM1) [%] | %Inh (PIM2) [%] | %Inh (PIM3) [%]
1 | CCc1ccc(-c2ccc3c(c2)-c2c(cnn2C)S(=O)(=O)N3C)cc1 | 10 | 0 | 0 | 6 | 4 | 0 | 0 | 5 | 0 | 8 | 0 | 5 | 0 | 0 | 2 | 12 | 53 | 1 | 0 | 0
2 | O=C(Nc1n[nH]c2nc(-c3ccc(O)cc3)ccc12)C1CC1 [SB-710363] | 56 | 6 | 48 | 32 | 5 | 28 | 14 | 5 | 0 | 0 | 0 | 0 | 0 | 0 | 2 | 20 | 0 | 45 | 89 | 81
3 | CN(c1ccc(NC(=O)Nc2cc(C(F)(F)F)ccc2F)cc1)c1ccnc(Nc2ccc(S(N)(=O)=O)cc2)n1 [GW809893] | 97.9 | 95.5 | 96.1 | 99.9 | 35 | 96.5 | 97 | 14 | 0 | 29 | 39 | 3 | 0 | 30 | 31 | 0 | 0 | 0 | 0 | 0
4 | Cc1occc1-c1ncc(OC[C@@H](N)Cc2c[nH]c3ccccc23)cc1-c1ccc2[nH]nc(C)c2c1.O=C(O)C(F)(F)F [GSK682037] | 0 | 0 | 0 | 81 | 0 | 16 | 14 | 0 | 0 | 0 | 0 | 0 | 0 | 0 | 0 | 0 | 0 | 39 | 97.4 | 64
5 | Nc1ncc(-c2cccnc2)c2scc(-c3ccc4c(c3)CCN4C(=O)Cc3ccccc3)c12 [GSK683281] | 8 | 18 | 53 | 94.3 | 21 | 33 | 20 | 18 | 0 | 0 | 0 | 0 | 0 | 0 | 0 | 0 | 0 | 0 | 0 | 0
6 | FC(F)(F)c1ccc(/C=C/c2cncnc2Nc2ccc3[nH]c(Cc4ccccc4)nc3c2)cc1 [GW709199] | 0 | 4 | 0 | 0 | 0 | 33 | 15 | 43 | 0 | 0 | 0 | 0 | 0 | 0 | 0 | 0 | 8 | 0 | 22 | 0
7 | Cc1ccc(C(=O)Nc2ccc(Nc3ccnc4cc(-c5nccs5)ccc34)cc2O)cc1.Cl [GW494702] | 0 | 0 | 28 | 74 | 10 | 7 | 0 | 4 | 0 | 0 | 23 | 0 | 0 | 0 | 0 | 30 | 0 | 0 | 6 | 0
8 | CNC(=O)c1ccccc1Nc1nc(Nc2ccc(N3CCOCC3)cc2)ncc1Cl.Cl [GSK1576028] | 43 | 0 | 80 | 100 | 42 | 43 | 17 | 84 | 72 | 17 | 0 | 15 | 50 | 29 | 31 | 56 | 53 | 45 | 0 | 55
9 | O=C(Nc1ccccc1F)NC1CCN(c2ccnc(Nc3ccc(F)cc3)n2)CC1 [GSK1379800] | 0 | 0 | 0 | 11 | 0 | 5 | 15 | 0 | 0 | 0 | 0 | 1 | 0 | 0 | 3 | 0 | 0 | 0 | 0 | 0
10 | Cl.c1ccc(-c2ccc3c(Nc4ccc5[nH]ncc5c4)ccnc3c2)nc1 [GW440137] | 14 | 20 | 90 | 89 | 0 | 12 | 19 | 0 | 0 | 3 | 0 | 6 | 0 | 2 | 5 | 0 | 7 | 0 | 0 | 9
